# FLuc modulator: inhibits or activates purified firefly luciferase, miR-21 counter-screen. P08659. purified FLuc, Km substrates, luminescence inhibition. Potency, µM (highest dose often 57.5 µM), without a hit: top-dose activity change, negative = inhibition, actives largely listed as inhibitors. actives 6.9% (n = 360,000). AID 588342;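 also: plate controls were vehicle for no effect and reference inhibitor for full effect; nearly all actives have a fitted effect of over 55% in size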
# Target sequence (P08659 whole entry, looked up): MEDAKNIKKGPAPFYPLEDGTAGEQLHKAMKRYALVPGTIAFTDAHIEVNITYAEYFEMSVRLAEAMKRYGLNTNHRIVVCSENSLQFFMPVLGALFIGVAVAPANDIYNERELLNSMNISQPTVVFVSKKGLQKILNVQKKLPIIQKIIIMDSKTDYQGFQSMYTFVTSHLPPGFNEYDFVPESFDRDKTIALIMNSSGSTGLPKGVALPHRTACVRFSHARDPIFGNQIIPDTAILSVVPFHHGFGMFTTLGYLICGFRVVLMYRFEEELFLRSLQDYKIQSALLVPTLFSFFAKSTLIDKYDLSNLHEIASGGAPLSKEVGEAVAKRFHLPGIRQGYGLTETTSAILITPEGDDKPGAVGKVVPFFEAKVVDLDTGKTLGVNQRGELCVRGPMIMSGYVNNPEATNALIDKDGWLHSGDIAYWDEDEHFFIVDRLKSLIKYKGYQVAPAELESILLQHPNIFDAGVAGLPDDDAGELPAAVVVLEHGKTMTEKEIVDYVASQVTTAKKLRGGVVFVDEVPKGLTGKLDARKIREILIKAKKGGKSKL
#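 Biochemical qHTS of compounds, final roughly 60 µM downward over six points, against 10 nM purified firefly luciferase using Km concentrations of substrates (10 uM D-luciferin, 10 uM ATP) in Tris acetate pH 7.5 buffer; luminescence output.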
# ELG1 genotoxic: genotoxicity induction in ELG1-luciferase HEK293T cells; HEK293T ELG1-luciferase reporter, luminescence, 16 h; AID 504466; actives 1.3% (n = 330,000); Potency, µM (highest dose often 46 µM), for inactives: at the highest dose activity change, positive = activation, most hits filed as activators; also: % of control where 0% means no effect; nearly all actives have a fitted effect of over 60% in size
#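 After overnight (16 hr) compound treatment at 37 °C, ELG1-luciferase HEK293T cells were lysed with ONE-Glo; luminescence quantified 30 min later at room temperature.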
# KinaseGlo FLuc: Kinase-Glo luciferase inhibition (counter-screen). Q27757. Kinase-Glo luciferase, ATP luminescence, 8 min. Potency, µM (titrated, usually from 38.3 µM), for the others: at the highest dose activity change, negative = inhibition, actives largely listed as inhibitors. actives 0.28% (n = 200,000). AID 1379; also: % is scaled to controls: 0 for no effect and ±100 for the full control effect; nearly all actives have a fitted effect of over 60% in size
#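 Luminescence was the read-out, taken after 8-minute incubation at ambient temperature. Luciferase turned over luciferin with 10 uM ATP in imidazole pH 7.2 buffer containing KCl, MgCl2, Tween 20 and BSA.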
# Rab9 promoter act: Rab9 promoter activation. Huh7 Rab9 promoter-luciferase reporter, luminescence, 24 h. Potency, µM (top dose mostly 9.22 µM), for the others: at the highest dose activation, negative = inhibition, hits mostly activators. actives 2.8% (n = 320,000). AID 485297; also: % of control where 0% means no effect; nearly all actives have a fitted effect of over 60% in size
#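 Luminescence read-out: Huh7 cells stably expressing Rab9-luciferase, treated 24 h with compound at 37 °C, then lysed with luciferase reagent for 10 min at ambient before reading.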
# SMN2 splice up: SMN2 splice variant enhancement; HEK293 SMN2-luciferase splicing reporter, luminescence, 30-36 h; Potency, µM (titrated, usually from 46.1 µM), inactives show top-dose activity change, positive = activation, hits mostly activators; actives 2.8% (n = 210,000); AID 1458; also: % of control where 0% means no effect; nearly all actives have a fitted effect of over 55% in size
#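 HEK293 cells carry an SMN2 minigene-luciferase reporter in which exon 7 inclusion puts luciferase in frame. Cells were seeded at 2000 cells/well, attached for 10-12 hours, then exposed to compounds for 30-36 hours at 37C before ONE-Glo luminescence.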
# NPC1 promoter act: NPC1 promoter activation; Huh7 NPC1 promoter luciferase reporter, 24 h; Potency, µM (top dose mostly 9.22 µM), inactives show top-dose activation, actives largely listed as activators; actives 2.4% (n = 320,000); AID 485313; also: % of control where 0% means no effect; nearly all actives have a fitted effect of over 60% in size
#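 Compounds in DMSO were transferred onto Huh7 NPC1-luciferase reporter cells pre-incubated 2 h; after 24 h at 37 °C, Amplite reagent was dispensed and luminescence recorded 10 min later.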
# Numbers without * were called inactive; u = inconclusive; x = not tested or not shown; [ ] = another dose, or the depositor's remark. Most compounds without a hit are left out; they make up all but 7.3% or so of the library. Calls follow the shape of the dose curve; as a rule, active = well fitted curve in the direction sought with a large enough effect; inconclusive = small, poorly fitted or top-dose-only effect, or another doubt; inactive = no such curve, though single readings can be large; an effect the other way counts as inactive or inconclusive. Potency is read from the fitted curve at half-maximal effect.
SMILES,FLuc modulator,ELG1 genotoxic,KinaseGlo FLuc,Rab9 promoter act,SMN2 splice up,NPC1 promoter act
FC(F)c1nc2ccccc2[nH]1,-17%,1%,-6%,-3%,x,1%
O=C(COC(=O)C12CC3CC(CC(O)(C3)C1)C2)Nc1cccc(Br)c1,13µM*,2%,x,-2%,x,1%
Cn1c(-c2cccs2)nc2ccccc21,u,8%,-16%,2.5µM*,13µM*,4µM*
CC(C)C(=O)Nc1nc(-c2ccc3c(c2)CCN3C(=O)C2CC2)cs1,15µM*,4%,x,u,x,u
CCN(CC)S(=O)(=O)c1cccc(N=NC2=C(O)CCCC2=O)c1,-3%,1%,-3%,7%,-15%,7%
Cc1ccc(C)c(NS(=O)(=O)c2cc(C(=O)O)ccc2Cl)c1,x,x,-1%,x,x,x
Cc1oc(-c2ccccc2)cc1C(=O)Nc1cccc(/C=C/C(=O)O)c1,15µM*,1%,5%,-1%,3%,-1%
COc1ccc(-c2nc(Cn3c(SCc4cccc(F)c4)nc4ccncc43)c(C)o2)cc1OC,u,10%,-2%,-6%,-7%,4%
CCOC(=O)c1[nH]c(C)c(C(=O)Nc2ccccc2F)c1C,u,u,2%,-7%,5µM*,-26%
COc1cccc(NC(=O)COc2cc(O)c3c(c2)OC(C)(C)CC3=O)c1,4.3µM*,12%,x,u,x,u
CC(C)c1ccc(/C=C2\SC(=O)N(CC(=O)NC3CCS(=O)(=O)C3)C2=O)cc1 (configuration not stated),1.1µM*,9%,x,u,x,4µM*
CCN(CC)c1ccc2cc(C(N)=O)c(=O)oc2c1,u,13%,0%,27%,u,21%
CN1CCN(CCCN)CC1,x,x,-9%[7.66 µM],x,-4%[9.22 µM],x
Cc1cc(NO)nc(-c2ccc(Br)cc2)n1,24µM*,u,1%,4.5µM*,16µM*,u
CC(=O)c1ccc(NC(=O)CCCN2C(=O)/C(=C/C(C)=C/c3ccccc3)SC2=S)cc1,-4%,0%,2%,5%,-20%,-3%
Cc1ccc(O)c(-c2cc3ccccc3[nH]2)c1,27µM*,4%,0%,17%,12%,21%
CCOC(=O)c1c(C)[nH]c(C(=O)Nc2ccc3c(c2)OCO3)c1C,4.8µM*,u,-9%,4µM*,x,3.5µM*
COc1ccc(-c2ccc3ccccc3n2)cc1OC,11µM*,4.1µM*,-3%,2µM*,14µM*,2.2µM*
O=C(CN1C(=O)S/C(=C\c2cccc(Cl)c2)C1=O)NC1C=CS(=O)(=O)C1 (configuration not stated),-2%,9%,x,9%,x,-15%
CC(C)c1ccc(N=Cc2c(O)c3ccccc3oc2=O)cc1,0.38µM*,18%,x,2%,x,-6%
CCOC(=O)c1[nH]c2ccccc2c1NC(=O)c1cc(OC)cc(OC)c1,3%,x,x,x,-7%,x
CCOC(=O)c1ccoc1CSCc1ccc(C(=O)OC)o1,5%,21µM*,-1%,17%,13%,-1%
NC(=O)c1c(NC(=O)c2ccncc2)sc2c1CCCC2,11µM*,5%,-2%,u,-80%,u
Cc1cccc(C)c1NC(=S)N/N=C/c1ccc(C(=O)O)cc1,-4%,2%,x,0%,x,-7%
CCn1c(-c2ccc(F)cc2)cnc1SCC(=O)N1CCc2ccccc21,u,13%,2%,-1%,27%,-2%
SMILES,FLuc modulator,ELG1 genotoxic,KinaseGlo FLuc,Rab9 promoter act,SMN2 splice up,NPC1 promoter act
C#CCN1C(=O)S/C(=C/c2cc(C)n(CC)c2C)C1=O,2.1µM*,u,x,1.6µM*,x,2.8µM*
CCN(CC)c1ccc(Nc2cc3n(c(=O)n2)CCc2cc(OC)c(OC)cc2-3)cc1,24µM*,0%,x,17%,x,1%
CCc1ccc(NC(=O)CN2C(=O)C(c3ccc(C)cc3)=NC23CCCCC3)cc1,-3%,x,x,x,-9%,x
CCCCn1cnc2cc(NCc3ccncc3)ccc21,5%,10%,0%,-4%,-20%,-4%
CCCN1Cc2cccc(C(=O)Nc3ccc(CC)cc3)c2C1=O,2.7µM*,0%,0%,0%,3%,0%
CCOc1ccc(C2=CC(c3cc(Br)ccc3F)n3ncnc3N2)cc1Cl (configuration not stated),-2%,x,x,x,x,x
COc1cc(NC(=O)c2cc(C)on2)cc(C(=O)Nc2cccc(C(F)(F)F)c2)c1,u,-5%,x,-8%,x,u
COc1cccc(N(C(=O)c2nc3nccc(C)n3n2)c2nc3ccccc3s2)c1,11µM*,u,3%,2µM*,10µM*,u
COC(=O)c1c(-c2ccc(F)cc2)csc1NC(=O)c1ccco1,7.6µM*,18%,-10%,2.2µM*,-1%,u
O=C(CN1C(=O)S/C(=C\c2ccccc2)C1=O)Nc1cc([N+](=O)[O-])ccc1O,13µM*,-1%,x,11%,x,3%
O=C(OCC(=O)c1cccs1)c1ccccc1,0.95µM*,u,8.9µM*,11%,-6%,21%
CCN(CC)C(=O)Cn1c(=O)n(-c2ccc(Cl)cc2)c(=O)c2c3c(sc21)CCCCC3,-12%,x,x,x,0%,x
Cc1ccc(S(=O)(=O)C(CNC(=O)C(=O)NCCc2ccc(Cl)cc2)c2cccs2)cc1 (configuration not stated),-10%,x,x,x,x,x
Cc1cc(N2CCC(C(=O)Nc3ccc(F)cc3F)CC2)n2nc(C)c(-c3ccc(Cl)cc3)c2n1,4%,x,x,x,-2%,x
CCc1ccccc1Nc1cc(C(=O)NCc2ccccn2)c2ccccc2n1,17µM*,-11%,-3%,-1%,-6%,1%
CCC(=O)NC(=S)Nc1cccc(NC(=O)CC)c1,14%,1%,-3%,-9%,1%,-3%
Fc1ccc(-c2csc(Nc3ccccn3)n2)c(F)c1,0.6µM*,u,x,2.8µM*,x,1.6µM*
O=C(CSc1ncnc2ccccc12)Nc1ccc2c(c1)OCO2,-9%,-23%,5%,-8%,-30%,2%

# Screening results as filed in PubChem.
